“And” between values parts separate entries of the source, which are not always exact repeats. Equal entries are not always repeated. About 2,000 (36%) of roughly 5,500 compounds were called active. Another 18% or so got no clear call; they are omitted. No stated cut-off is given here; in the data, active means normalized growth mostly below about 0.91 (no sharp cut-off); inconclusive means no clear call, values can overlap the other calls; inactive means mostly above about 0.92. Some of the results follow.
Test: chemical genetic growth profiling, strain panel (AID 1159580);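 further: tested at 20 µM; growth read once vehicle control cultures reached saturation at 30 °C; 1 = growth at the plate median or of vehicle wells; lower values mean less growth of the strain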
Settings: S. cerevisiae deletion strains, growth OD

Measured: normalized growth

OCc1ccccc1O[C@@H]1O[C@H](CO)[C@@H](O)[C@H](O)[C@H]1O
inactive: locus YAL013W, strain DEP1, active compounds read low 0.994 | locus YAL021C, strain ccr4, active compounds read low 0.98 | locus YAL026C, strain drs2, active compounds read low 0.99 | locus YAL030W, strain snc1, active compounds read low 0.964 | locus YBL061C, strain skt5, active compounds read low 0.983 | locus YBR009C, strain hhf1, active compounds read low 0.977 | locus YBR021W, strain FUR4, active compounds read low 1.04 | locus YBR023C, strain chs3, active compounds read low 0.99 | locus YBR171W, strain sec66, active compounds read low 0.98 | locus YBR229C, strain ROT2, active compounds read low 0.95 | locus YBR231C, strain swc5, active compounds read low 0.983 | locus YBR279W, strain paf1, active compounds read low 0.983 | locus YCL011C, strain gbp2, active compounds read low 0.98 | locus YCL016C, strain dcc1, active compounds read low 0.991 | locus YCL029C, strain bik1, active compounds read low 0.994 | locus YCL069W, strain vba3, active compounds read low 1 | locus YCR088W, strain abp1, active compounds read low 0.98 | locus YDL005C, strain med2, active compounds read low 0.989 | locus YDL035C, strain GPR1, active compounds read low 1 | locus YDL040C, strain nat1, active compounds read low 0.994 | locus YDL074C, strain BRE1, active compounds read low 0.966 | locus YDL101C, strain DUN1, active compounds read low 0.976 | locus YDL134C, strain PPH21, active compounds read low 0.987 | locus YDL185W, strain tfp1, active compounds read low 0.983 | locus YDL192W, strain arf1, active compounds read low 0.994 | locus YDR001C, strain nth1, active compounds read low 0.984 | locus YDR069C, strain doa4, active compounds read low 0.987 | locus YDR101C, strain arx1, active compounds read low 0.946 | locus YDR137W, strain rgp1, active compounds read low 1.02 | locus YDR150W, strain NUM1, active compounds read low 0.98 | locus YDR159W, strain sac3, active compounds read low 0.944 | locus YDR162C, strain NBP2, active compounds read low 0.997 | locus YDR195W, strain ref2 0.962 | locus YDR297W, strain sur2, active compounds read low 1 | locus YDR318W, strain mcm21, active compounds read low 0.999 | locus YDR334W, strain swr1, active compounds read low 0.925 | locus YDR335W, strain msn5, active compounds read low 0.989 | locus YDR388W, active compounds read low 0.996 | locus YDR392W, strain spt3, active compounds read low 0.984 | locus YDR502C, strain sam2, active compounds read low 0.987 | locus YEL003W, strain gim4, active compounds read low 0.984 | locus YEL037C, strain rad23, active compounds read low 0.984 | locus YEL061C, strain CIN8 (second series), active compounds read low 0.972 | locus YEL061C, strain CIN8, active compounds read low 0.978 | locus YER015W, strain faa2, active compounds read low 0.998 | locus YER016W, strain bim1, active compounds read low 0.992 | locus YER110C, active compounds read low 0.994 | locus YER111C, strain swi4, active compounds read low 1.01 | locus YER155C, strain BEM2 (second series), active compounds read low 0.998 | locus YER155C, strain BEM2, active compounds read low 0.996 | locus YER167W, strain BCK2, active compounds read low 0.99 | locus YFR010W, strain ubp6, active compounds read low 0.998 | locus YGL078C, strain dbp3, active compounds read low 0.988 | locus YGL086W, strain mad1, active compounds read low 0.97 | locus YGL167C, strain pmr1, active compounds read low 1 | locus YGL173C, strain kem1, active compounds read low 0.995 | locus YGL227W, strain vid30, active compounds read low 0.965 | locus YGL240W, strain doc1, active compounds read low 0.996 | locus YGL248W, strain PDE1, active compounds read low 0.979 | locus YGL253W, strain hxk2, active compounds read low 0.987 | locus YGR078C, strain PAC10, active compounds read low 0.97 | locus YGR135W, strain pre9, active compounds read low 1.07 | locus YGR229C, strain SMI1, active compounds read low 1.01 | locus YGR252W, strain gcn5, active compounds read low 1.08 | locus YHR013C, strain ard1, active compounds read low 1.04 | locus YHR027C, strain rpn1, active compounds read low 0.959 | locus YHR030C, strain SLT2, active compounds read low 0.992 and 0.993 | locus YHR079C, strain IRE1 (second series), active compounds read low 0.983 | locus YHR079C, strain IRE1, active compounds read low 1.03 | locus YHR094C, strain hxt1, active compounds read low 1 | locus YHR129C, strain ARP1, active compounds read low 0.991 | locus YHR142W, strain chs7, active compounds read low 0.984 | locus YHR200W, strain rpn10, active compounds read low 0.987 | locus YIL066C, strain RNR3, active compounds read low 0.967 | locus YIL073C, strain SPO22, active compounds read low 1.02 | locus YIL125W, strain kgd1, active compounds read low 0.989 | locus YIR030C, strain dcg1, active compounds read low 0.997 | locus YJL092W, strain hpr5, active compounds read low 0.997 | locus YJL095W, strain BCK1 (second series), active compounds read low 0.987 | locus YJL095W, strain BCK1, active compounds read low 0.978 and 1.01 | locus YJL115W, strain asf1, active compounds read low 0.992 | locus YJL129C, strain trk1, active compounds read low 0.967 | locus YJL134W, strain LCB3, active compounds read low 0.991 | locus YJL154C, strain vps35, active compounds read low 0.991 | locus YJL164C, strain tpk1, active compounds read low 0.993 | locus YJL166W, strain qcr8, active compounds read low 1.01 | locus YJL168C, strain set2, active compounds read low 0.986 | locus YJL187C, strain SWE1 (second series), active compounds read low 0.952 | locus YJL187C, strain SWE1, active compounds read low 0.997 | locus YJR043C, strain POL32, active compounds read low 0.994
